Assay results taken from PubChem BioAssay.
The source made the active and inactive calls.

Columns and labels:
[1] = small molecules captured by biotinylated probe aFSTL3 – biochemical, small-molecule microarray, fluorescence 635/667, stem cell growth factor project, primary screen (AID 1064); settings: higher = more signal;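 also: measures binding of the biotinylated anti-FSTL3 antibody to printed compounds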
[2] = binders from COS7 lysate, DM2A8 probe, primary screen, torsin A project, cell lysate, small-molecule microarray, fluorescence 635/667 (AID 1065); settings: higher = more signal, COS7 lysate expressing mutant human TOR1A
[3] = small molecules captured by biotinylated probe aFGF2 – biochemical, small-molecule microarray, fluorescence 635/667, stem cell growth factor project, primary screen (AID 1067); settings: higher = more signal;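 also: measures binding of biotinylated aFGF2 protein to printed compounds on slides; z-score merges feature fluorescence and signal-to-noise across triplicate slides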
[4] = small molecules captured by biotinylated probe aFGF10 – biochemical, small-molecule microarray, fluorescence 635/667, stem cell growth factor project, primary screen (AID 1071); settings: higher = more signal;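 also: score merges 667 nm spot intensity and signal to noise from triplicate slides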
[5] = molecular target: Neurogenic locus notch homolog protein 2 (Homo sapiens) (UniProt Q04721); assay: small molecules binding Notch2 protein – biochemical, small-molecule microarray, 635 nm fluorescence, stem cell growth factors, primary screen (AID 1073); settings: higher = more signal
Chain of Neurogenic locus notch homolog protein 2 (Homo sapiens) (Q04721 whole entry, looked up, canonical isoform): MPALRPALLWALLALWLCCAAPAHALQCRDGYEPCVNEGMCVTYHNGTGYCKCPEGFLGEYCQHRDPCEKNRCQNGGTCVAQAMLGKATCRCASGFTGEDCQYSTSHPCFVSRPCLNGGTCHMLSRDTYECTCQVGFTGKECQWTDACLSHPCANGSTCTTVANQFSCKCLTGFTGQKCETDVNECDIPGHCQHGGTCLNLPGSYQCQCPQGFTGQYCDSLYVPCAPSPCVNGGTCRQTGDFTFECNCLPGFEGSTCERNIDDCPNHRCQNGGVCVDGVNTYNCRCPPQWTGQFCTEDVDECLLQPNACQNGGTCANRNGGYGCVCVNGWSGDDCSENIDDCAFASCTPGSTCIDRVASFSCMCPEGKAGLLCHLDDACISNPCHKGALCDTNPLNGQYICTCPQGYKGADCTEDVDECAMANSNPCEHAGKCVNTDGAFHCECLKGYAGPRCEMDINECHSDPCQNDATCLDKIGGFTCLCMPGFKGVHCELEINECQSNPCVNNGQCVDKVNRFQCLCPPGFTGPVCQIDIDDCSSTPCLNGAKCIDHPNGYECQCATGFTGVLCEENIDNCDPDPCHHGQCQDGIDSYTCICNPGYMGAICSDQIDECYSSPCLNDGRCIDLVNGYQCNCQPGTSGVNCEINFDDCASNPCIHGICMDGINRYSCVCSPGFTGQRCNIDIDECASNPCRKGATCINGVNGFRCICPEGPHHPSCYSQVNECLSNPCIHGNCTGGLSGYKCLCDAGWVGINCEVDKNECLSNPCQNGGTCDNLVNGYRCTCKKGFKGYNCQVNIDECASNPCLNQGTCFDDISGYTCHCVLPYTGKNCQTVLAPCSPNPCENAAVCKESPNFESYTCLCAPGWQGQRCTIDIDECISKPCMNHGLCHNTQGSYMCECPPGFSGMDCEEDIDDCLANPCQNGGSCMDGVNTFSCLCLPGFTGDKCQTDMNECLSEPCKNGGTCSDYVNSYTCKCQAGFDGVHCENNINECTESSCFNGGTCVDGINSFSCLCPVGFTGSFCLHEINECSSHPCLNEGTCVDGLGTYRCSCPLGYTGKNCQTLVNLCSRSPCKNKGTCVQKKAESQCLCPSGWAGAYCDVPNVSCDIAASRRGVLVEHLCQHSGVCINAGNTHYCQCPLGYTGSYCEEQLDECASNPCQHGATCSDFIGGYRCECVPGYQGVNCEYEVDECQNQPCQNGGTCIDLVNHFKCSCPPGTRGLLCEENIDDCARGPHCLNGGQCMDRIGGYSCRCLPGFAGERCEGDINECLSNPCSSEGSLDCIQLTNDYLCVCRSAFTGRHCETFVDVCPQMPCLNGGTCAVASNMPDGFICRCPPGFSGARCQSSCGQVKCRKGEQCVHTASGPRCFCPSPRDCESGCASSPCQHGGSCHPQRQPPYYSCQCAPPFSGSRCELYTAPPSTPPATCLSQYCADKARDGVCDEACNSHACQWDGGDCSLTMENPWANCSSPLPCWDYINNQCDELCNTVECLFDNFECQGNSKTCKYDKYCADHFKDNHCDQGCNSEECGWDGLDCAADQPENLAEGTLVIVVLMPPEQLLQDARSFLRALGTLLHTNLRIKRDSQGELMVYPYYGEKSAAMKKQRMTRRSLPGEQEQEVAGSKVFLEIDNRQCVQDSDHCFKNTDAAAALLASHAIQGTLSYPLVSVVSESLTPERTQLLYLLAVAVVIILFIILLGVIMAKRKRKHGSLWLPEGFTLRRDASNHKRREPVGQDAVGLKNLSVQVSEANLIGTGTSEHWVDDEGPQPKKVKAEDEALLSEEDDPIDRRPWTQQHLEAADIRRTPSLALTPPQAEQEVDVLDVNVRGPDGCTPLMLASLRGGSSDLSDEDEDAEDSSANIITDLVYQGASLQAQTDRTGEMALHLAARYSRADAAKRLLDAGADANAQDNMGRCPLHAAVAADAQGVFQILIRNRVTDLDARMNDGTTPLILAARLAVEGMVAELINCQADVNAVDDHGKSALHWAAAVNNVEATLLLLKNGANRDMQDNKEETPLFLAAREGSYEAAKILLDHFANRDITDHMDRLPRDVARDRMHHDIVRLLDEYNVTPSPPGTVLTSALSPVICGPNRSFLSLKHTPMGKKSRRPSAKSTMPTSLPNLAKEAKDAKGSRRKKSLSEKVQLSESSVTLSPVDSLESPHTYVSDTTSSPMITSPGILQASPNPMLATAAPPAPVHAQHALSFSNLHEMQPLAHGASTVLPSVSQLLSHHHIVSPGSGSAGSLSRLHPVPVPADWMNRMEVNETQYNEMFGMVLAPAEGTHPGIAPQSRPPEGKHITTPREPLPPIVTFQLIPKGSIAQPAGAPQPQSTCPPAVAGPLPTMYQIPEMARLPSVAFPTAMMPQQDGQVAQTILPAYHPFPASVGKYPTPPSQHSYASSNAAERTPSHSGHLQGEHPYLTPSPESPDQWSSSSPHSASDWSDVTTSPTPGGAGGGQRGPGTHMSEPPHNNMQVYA

[6] = molecular target: Pro-neuregulin-1, membrane-bound isoform (Homo sapiens) (UniProt Q02297); assay: small molecules binding neuregulin-1 protein – biochemical, small-molecule microarray, fluorescence 635/667, psychiatric disease protein project, primary screen (AID 1075); settings: NRG1 binding, 635 nm fluorescence, higher = more signal;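 also: score combines 667 nm spot fluorescence with signal to noise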
Chain of Pro-neuregulin-1, membrane-bound isoform (Homo sapiens) (Q02297 whole entry, looked up, the tested form may be a part, canonical isoform): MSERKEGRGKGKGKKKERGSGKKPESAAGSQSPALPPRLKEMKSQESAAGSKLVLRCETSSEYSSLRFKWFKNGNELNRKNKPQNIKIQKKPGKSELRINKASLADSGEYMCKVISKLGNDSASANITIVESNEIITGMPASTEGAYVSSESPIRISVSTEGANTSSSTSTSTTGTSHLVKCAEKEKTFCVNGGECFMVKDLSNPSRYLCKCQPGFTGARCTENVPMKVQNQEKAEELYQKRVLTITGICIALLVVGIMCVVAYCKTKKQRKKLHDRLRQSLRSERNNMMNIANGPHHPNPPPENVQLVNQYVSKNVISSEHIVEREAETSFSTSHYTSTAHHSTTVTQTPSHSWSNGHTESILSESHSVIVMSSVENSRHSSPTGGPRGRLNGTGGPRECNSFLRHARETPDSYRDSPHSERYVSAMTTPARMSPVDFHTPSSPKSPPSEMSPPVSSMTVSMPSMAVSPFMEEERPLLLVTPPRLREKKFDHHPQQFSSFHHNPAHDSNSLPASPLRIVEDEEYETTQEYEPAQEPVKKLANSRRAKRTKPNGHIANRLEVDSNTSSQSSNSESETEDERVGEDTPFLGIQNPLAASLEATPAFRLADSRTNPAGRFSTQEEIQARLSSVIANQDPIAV

[7] = test system: Neuregulin-1 EGF-like domain; assay: small molecules binding NRG1 EGF domain – biochemical, small-molecule microarray, 635 nm fluorescence, primary screen (AID 1081); settings: higher = more signal;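 also: binding of the protein to compounds printed on small-molecule microarray slides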
[8] = FRG1 expression reporter modulators in myotubes – cell-based, C2C12 myotubes, firefly/Renilla luciferase, luminescence, FRG1 inhibition for FSHD, primary screen (AID 1084); settings: FRG1 promoter luciferase, higher = more signal, called active from +8 up or from −8 down
[9] = small molecules captured by biotinylated probe aFST – biochemical, small-molecule microarray, fluorescence 635/667, stem cell growth factor project, primary screen (AID 1086); settings: higher = more signal;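 also: score merges 667 nm fluorescence with signal-to-noise of each printed compound spot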
[10] = binders of probe aHhip on microarray, primary screen, stem cell growth factor project, biochemical, small-molecule microarray, fluorescence 635/667 (AID 1087); settings: higher = more signal;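 also: score merges spot fluorescence at 667nm with spot signal to noise ratio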
[11] = test system: PRMT1 (protein arginine N-methyltransferase 1); assay: small molecules binding arginine methyltransferase PRMT1 – biochemical, small-molecule microarray, 635 nm fluorescence, primary screen (AID 1088); settings: higher = more signal;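 also: binding of Prmt1 protein to compounds spotted on small-molecule microarray slides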
[12] = growth effects on S. cerevisiae YJM789 – YJM789 clinical isolate, OD600, 24 h, basal, primary screen (AID 1089); settings: higher = more signal, called active from +8 up or from −8 down;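 also: growth of clinical yeast isolate S. cerevisiae YJM 789 seeded 1000 cells per well; test concentration not given here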
[13] = S. pombe growth modifiers, basal conditions – strain 972, OD600, 24 h, no modulator, primary screen (AID 1090);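 also: basal condition with compound alone and no growth modifier present; test concentration not given here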; settings: S. pombe 972 growth, higher = more signal, called active from +8 up or from −8 down
[14] = budding yeast growth modifiers under rapamycin – strain BY4716, OD600, 96 h, primary screen (AID 1091); also: test concentration not given here; settings: S. cerevisiae BY4716 + rapamycin, higher = more signal, called active from +8 up or from −8 down
[15] = molecular target: Torsin-1A-interacting protein 2 (Homo sapiens) (UniProt Q8NFQ8); assay: small molecules binding lysate-expressed LULL1 – cell lysate, human LULL1 lysate, 635/667 nm fluorescence, primary screen (AID 1092); settings: small-molecule microarray, hLULL1 lysate binding, 635 nm fluorescence; higher = more signal;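 also: probe is lysate of COS7 cells overexpressing human LULL1; score merges per-feature 667 nm fluorescence with signal-to-noise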
Chain of Torsin-1A-interacting protein 2 (Homo sapiens) (Q8NFQ8 whole entry, looked up): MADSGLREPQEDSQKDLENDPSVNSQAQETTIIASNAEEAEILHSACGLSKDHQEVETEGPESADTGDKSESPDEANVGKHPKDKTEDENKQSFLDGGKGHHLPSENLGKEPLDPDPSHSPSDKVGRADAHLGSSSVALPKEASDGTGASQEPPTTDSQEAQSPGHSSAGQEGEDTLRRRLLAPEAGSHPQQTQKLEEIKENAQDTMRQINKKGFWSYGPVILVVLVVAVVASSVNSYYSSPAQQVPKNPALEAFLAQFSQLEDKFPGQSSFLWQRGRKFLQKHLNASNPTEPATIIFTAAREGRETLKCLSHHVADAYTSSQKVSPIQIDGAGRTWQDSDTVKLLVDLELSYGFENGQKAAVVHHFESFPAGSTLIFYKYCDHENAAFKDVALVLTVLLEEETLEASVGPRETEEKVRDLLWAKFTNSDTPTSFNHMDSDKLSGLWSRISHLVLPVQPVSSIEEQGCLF

[16] = optical density change of DRC41 E. coli – strain DRC41, OD650, 24 h, E. coli filamentation project, primary screen (AID 1093);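 also: MC1000 strain lacking acrAB efflux and sulA so SOS filamentation is blocked; test concentration not given here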; settings: E. coli DRC41 growth, higher = more signal, called active from +8 up or from −8 down
[17] = probe aLefty2 binding to arrayed compounds – biochemical, biotinylated probe, 635/667 nm fluorescence, primary screen (AID 1094); settings: small-molecule microarray, higher = more signal;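 also: score merges spot fluorescence near 667 nm with spot signal-to-noise ratio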
[18] = test system: Noggin (protein binding on small-molecule microarray); assay: small molecules binding Noggin protein – biochemical, 635/667 nm fluorescence, primary screen (AID 1095); settings: 635 nm fluorescence, higher = more signal;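 also: score merges 667 nm feature fluorescence with signal to noise over triplicate slides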
[19] = molecular target: Neurogenic locus notch homolog protein 3 (Homo sapiens) (UniProt Q9UM47); assay: small molecules binding NOTCH3 protein – biochemical, 635/667 nm fluorescence, primary screen (AID 1096); settings: small-molecule microarray, 635 nm fluorescence, higher = more signal
[20] = probe aEGFR binding to arrayed compounds – biochemical, biotinylated probe, 635/667 nm fluorescence, primary screen (AID 1097); settings: small-molecule microarray, higher = more signal;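 also: probe is a biotinylated anti-EGFR antibody binding compounds printed on slides; score combines fluorescence near 667 nm and signal to noise of each spot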

Structure (SMILES) | composite z-score [1] | composite z-score [2] | composite z-score [3] | composite z-score [4] | composite z-score [5] | composite z-score [6] | composite z-score [7] | z-score [8] | composite z-score [9] | composite z-score [10] | composite z-score [11] | z-score [12] | z-score [13] | z-score [14] | composite z-score [15] | z-score [16] | composite z-score [17] | composite z-score [18] | composite z-score [19] | composite z-score [20]
NC(=O)N1C(=O)C2C(C1=O)C1C=C(CCCO)C2C(C2CC2)N1Cc1sc2ccccc2c1Cl (stereo not given) | -0.4 | 1.09 | 0.0397 | 1.27 | 0.481 | 1.45 | 1.21 | 0.906 (inactive) | 0.115 | -0.134 | 1.56 | -0.425 (inactive) | -2.48 (inactive) | -1.63 (inactive) | 2.14 | 0.792 (inactive) | 0.0819 | 0.355 | 1.13 | -0.0697
CCCc1cc2c(n1CCc1ccc(Cl)cc1)C(C)C1CN(C(=O)c3ccccc3)C(C)(C(=O)OC)C21 (stereo not given) | 1.44 | 0.721 | 0.384 | 0.204 | 1.73 | 1.78 | 0.937 | 1.91 (inactive) | 1.1 | 2.27 | 0.396 | 0.318 (inactive) | -0.29 (inactive) | 1.03 (inactive) | 3.31 | -2.17 (inactive) | 0.342 | -1.01 | 1.04 | 0.131
COc1cc(C(O)C2C=CC3C(=O)N(c4ccccc4)C(=O)C3N2Nc2ccccc2)cc(OC)c1OC (stereo not given) | 0.251 | 0.36 | 0.218 | 1.14 | 1.68 | 1.92 | 1.17 | 1.07 (inactive) | 1.48 | 0.189 | 1.54 | -0.722 (inactive) | 0.82 (inactive) | -0.205 (inactive) | 3.71 | -0.651 (inactive) | 0.228 | -0.124 | 1.03 | 0.0473
Cc1ccc(S[C@]2(C(=O)NCCCN(C)C)CC(=O)N(C3Cc4ccccc4C3)[C@@H]2c2ccc(CO)cc2I)cc1 | 0.533 | -0.602 | -0.0281 | -0.25 | 0.0374 | 1.88 | 0.522 | -0.967 (inactive) | 0.404 | -0.0373 | 0.961 | -0.471 (inactive) | -2.87 (inactive) | 1.32 (inactive) | 1.14 | -0.42 (inactive) | -0.035 | -0.978 | -0.105 | -0.0828
O=C(NCc1ccccc1)[C@@H]1c2ccccc2C(=O)N(Cc2ccc(OC(F)(F)F)cc2)[C@H]1c1ccc(CO)cc1 | 0.85 | 0.0787 | -0.0784 | -0.225 | -0.674 | 1.19 | 0.921 | -1.37 (inactive) | 0.0209 | 0.321 | 0.594 | -0.347 (inactive) | -0.753 (inactive) | -0.574 (inactive) | 2.62 | 0.301 (inactive) | -0.128 | -0.262 | -0.577 | 0.148
C[N+](C)(C)CCCC[C@@H]1NC(=O)[C@@H]2C[C@H](C(=O)NCc3ccc(F)cc3)[C@H](c3ccc(O)cc3)N2C1=O | 0.315 | -0.4 | -0.148 | -0.447 | -1.3 | 1.3 | 1.38 | 0.337 (inactive) | -0.936 | -0.201 | 0.116 | 0.166 (inactive) | 0.519 (inactive) | 0.425 (inactive) | 1.76 | -0.66 (inactive) | -0.139 | 0.401 | -0.146 | -0.271
[N-]=[N+]=Nc1ccccc1[C@H]1OC(c2ccc(OCCCO)cc2)=N[C@@]1(Cc1ccccc1)C(=O)NCC(O)CO (stereo not given in full) | 0.277 | 0.0899 | 0.0528 | 0.231 | 1.36 | 1.19 | 1.12 | 2.22 (inactive) | 1.03 | -0.0541 | 1.02 | -0.858 (inactive) | -1.13 (inactive) | 0.617 (inactive) | 3.52 | 0.824 (inactive) | 0.109 | 0.0821 | 0.206 | -0.0226
CCCCC(O)C1C=CC2C(=O)N(c3ccccc3)C(=O)C2N1Nc1ccc(C#N)cc1 (stereo not given) | 0.805 | -0.472 | -0.074 | 0.226 | 1.27 | 1.9 | 1.41 | 0.662 (inactive) | 0.941 | -0.112 | 0.771 | 0.243 (inactive) | 0.634 (inactive) | 1.64 (inactive) | 3.14 | -1.11 (inactive) | 0.444 | -0.358 | 0.473 | 0.247
N#Cc1ccc(NN2C(C(O)C3CC=CCC3)C=CC3C(=O)N(c4ccccc4)C(=O)C32)cc1 (stereo not given) | 0.076 | -0.902 | -0.073 | 0.39 | 1.5 | 1.89 | 1.29 | 0.474 (inactive) | 1.28 | -0.0427 | 0.995 | 0.609 (inactive) | 0.773 (inactive) | 1.99 (inactive) | 3.5 | -0.645 (inactive) | -0.0873 | 0.179 | 1.1 | 0.0149
COc1ccc([Si](C)(C)[C@@H]2[C@@H](CC(=O)N3CCC[C@H]3CO)O[C@]3(C(=O)N(Cc4ccc(N5CCOC5=O)cc4)c4ccccc43)[C@H]2C)cc1 | -0.29 | 0.59 | -0.155 | -0.0087 | 0.01 | 0.717 | 1.01 | -2.49 (inactive) | 0.138 | -0.0994 | 1.45 | -3.35 (inactive) | -1.13 (inactive) | -0.356 (inactive) | 2.72 | 0.985 (inactive) | -0.242 | 1.46 | 0.912 | -0.188
